In PubChem BioAssay (Tox21):
Values without a mark were called inactive. A call without a number means that no potency is given here. Calls of active or inactive are those of the source. Unless noted, the call rests on the fitted dose curve; in most records, active means well fitted curve in the direction sought with a large enough effect in the repeat runs; inconclusive means weak or mixed curves; inactive means no such curve, though single readings can be large; an effect the other way counts as inactive or inconclusive.

Columns and labels:
[1] = qHTS assay to identify small molecule antagonists of the thyroid receptor (TR) signaling pathway - cell viability counter screen (AID 743064); further: nearly all actives have a fitted effect of over 50% in size; further: potency means the concentration at half of the fitted maximal effect
Outline: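 Fluorescence from CellTiter-Fluor, added after 23.5 h exposure at 37 °C, reported viability of GH3.TRE-Luc cells co-treated with compound and 1 nM T3. Measured in the same wells as the luciferase TR readout.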

[2] = qHTS assay to identify small molecule antagonists of the thyroid receptor (TR) signaling pathway (AID 743065); further: nearly all actives have a fitted effect of over 55% in size; further: potency means the concentration at half of the fitted maximal effect
Outline: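 GH3.TRE-Luc rat pituitary cells (two TREs driving luciferase) were dosed with compound, then stimulated with 1 nM T3 (final) for 23.5 h at 37 C. ONE-Glo luminescence was the read-out, with CellTiter-Fluor fluorescence as the cytotoxicity counter-screen.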

[3] = system: thyroid hormone receptor (rat, GH3 cells); experiment: qHTS assay to identify small molecule agonists of the thyroid receptor (TR) signaling pathway (AID 743066; calls by dose curve; further: potency means the concentration at half of the fitted maximal effect)
[4] = qHTS assay to identify small molecule antagonists of the estrogen receptor alpha (ER-alpha) signaling pathway - cell viability counter screen (AID 743074; calls by dose curve;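 further: HEK293 cells carrying ER-alpha-UAS-bla reporter stimulated with 17beta-estradiol; nearly all actives have a fitted effect of over 45% in size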)
[5] = qHTS assay to identify small molecule antagonists of the estrogen receptor alpha (ER-alpha) signaling pathway using the BG1 cell line - cell viability counter screen (AID 743081);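 further: compound given together with 17beta-estradiol as the ER stimulus; nearly all actives have a fitted effect of over 45% in size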; further: potency means the concentration at half of the fitted maximal effect
[6] = target: Aromatase (Homo sapiens) (UniProt P11511); experiment: qHTS assay to identify aromatase inhibitors (AID 743083); further: nearly all actives have a fitted effect of over 55% in size; further: potency means the concentration at half of the fitted maximal effect
Chain of Aromatase (Homo sapiens) (P11511 whole entry, looked up): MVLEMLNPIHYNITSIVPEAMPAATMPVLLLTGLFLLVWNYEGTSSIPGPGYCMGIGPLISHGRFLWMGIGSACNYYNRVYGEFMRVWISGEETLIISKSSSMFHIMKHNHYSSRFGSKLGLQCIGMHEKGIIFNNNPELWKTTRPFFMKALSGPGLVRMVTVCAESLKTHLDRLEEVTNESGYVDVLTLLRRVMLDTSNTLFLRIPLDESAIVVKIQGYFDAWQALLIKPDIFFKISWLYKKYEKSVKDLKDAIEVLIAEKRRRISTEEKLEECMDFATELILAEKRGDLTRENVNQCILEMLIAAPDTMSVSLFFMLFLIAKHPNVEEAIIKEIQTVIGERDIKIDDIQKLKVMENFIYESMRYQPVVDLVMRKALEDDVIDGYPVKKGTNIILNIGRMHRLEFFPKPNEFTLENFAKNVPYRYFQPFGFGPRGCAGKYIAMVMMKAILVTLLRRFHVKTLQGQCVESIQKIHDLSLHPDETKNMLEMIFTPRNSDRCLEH

[7] = target: Estrogen receptor (Homo sapiens) (UniProt P03372); experiment: qHTS assay to identify small molecule antagonists of the estrogen receptor alpha (ER-alpha) signaling pathway (AID 743069; active means well fitted curve in the direction sought with a large enough effect in the signal ratio in the repeat runs, not every such curve was filed as active; inconclusive means weak or mixed curves, or effect the other way; inactive means no such curve, though single readings can be large or run the other way; the % refers to the signal ratio; further: potency means the concentration at half of the fitted maximal effect)
Chain of Estrogen receptor (Homo sapiens) (P03372 whole entry, looked up): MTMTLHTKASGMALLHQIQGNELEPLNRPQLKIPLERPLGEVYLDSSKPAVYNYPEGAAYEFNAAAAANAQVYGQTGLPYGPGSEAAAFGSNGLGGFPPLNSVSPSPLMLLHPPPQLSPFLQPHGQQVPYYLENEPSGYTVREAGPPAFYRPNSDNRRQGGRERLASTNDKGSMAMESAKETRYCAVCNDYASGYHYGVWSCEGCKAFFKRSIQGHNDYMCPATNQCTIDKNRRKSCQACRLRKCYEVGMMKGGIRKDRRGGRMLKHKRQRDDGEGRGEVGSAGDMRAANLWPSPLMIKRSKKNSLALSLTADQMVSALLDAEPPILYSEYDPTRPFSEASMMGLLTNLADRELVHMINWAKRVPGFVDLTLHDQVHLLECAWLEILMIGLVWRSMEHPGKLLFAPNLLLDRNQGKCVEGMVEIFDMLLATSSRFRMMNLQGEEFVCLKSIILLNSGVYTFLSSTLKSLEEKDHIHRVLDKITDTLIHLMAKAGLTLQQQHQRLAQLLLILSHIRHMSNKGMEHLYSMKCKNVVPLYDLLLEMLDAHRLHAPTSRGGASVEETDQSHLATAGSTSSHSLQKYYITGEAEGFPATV
Outline: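 Beta-lactamase FRET fluorescence is read after 2 hr at room temperature with LiveBLAzer B/G substrate. Before that, ER-alpha-bla HEK293 cells sit 4 hr after plating, then receive compound plus 17beta-estradiol and incubate 18 hr at 37C.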

[8] = target: Estrogen receptor (Homo sapiens) (UniProt P03372); experiment: qHTS assay to identify small molecule agonists of the estrogen receptor alpha (ER-alpha) signaling pathway (AID 743075; calls by dose curve;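 further: HEK293 GripTite cells with ER-alpha and UAS-driven beta-lactamase reporter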; further: potency means the concentration at half of the fitted maximal effect)
[9] = target: Estrogen receptor (Homo sapiens) (UniProt P03372); experiment: qHTS assay to identify small molecule agonists of the estrogen receptor alpha (ER-alpha) signaling pathway using the BG1 cell line (AID 743079); conditions: BG1Luc4E2 cells, ERE-luciferase agonist, 22 h; further: nearly all actives have a fitted effect of over 20% in size; further: potency means the concentration at half of the fitted maximal effect
[10] = qHTS assay to identify small molecule antagonists of the estrogen receptor alpha (ER-alpha) signaling pathway using the BG1 cell line (AID 743080; calls by dose curve;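 further: BG1 cells stimulated with 17beta-estradiol alongside compound; nearly all actives have a fitted effect of over 25% in size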; further: potency means the concentration at half of the fitted maximal effect)
Outline: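 After 5 days in phenol-red-free 10% charcoal-stripped FBS medium, BG1-Luc-4E2 cells were seeded, left 24 h at 37 C, co-treated with compounds and 17beta-estradiol for 21.5 h, then assayed for viability and luciferase.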

SMILES	Potency [1]	Potency [2]	Potency [3]	outcome [4]	Potency [5]	Potency [6]	Potency [7]	Potency [8]	activation ([9]; at 70.3 µM (top of the series)) [%]	Potency [10]	Potency [9]	activation ([9]; at 95 µM (top of the series)) [%]
Cc1cnc[nH]1	inactive	inactive	inactive	inactive	inactive	inactive	–	–	–	–	–	–
CCOC(=O)N(C)C(=O)CSP(=S)(OCC)OCC	inactive	inactive	inactive	inactive	inactive	–	–	–	–	–	–	–
COC(=O)COc1ccc(Cl)cc1Cl	inactive	inactive	inactive	inactive	inactive	–	–	–	–	–	–	–
O=CNC(N1CCN(C(NC=O)C(Cl)(Cl)Cl)CC1)C(Cl)(Cl)Cl (centres undefined)	inactive	inactive	inactive	–	inactive	inactive	inactive	inactive	-11.3	inactive	–	–
CNC(=O)Oc1c(C(C)(C)C)cc(C)cc1C(C)(C)C	inactive	inactive	inactive	inactive	inactive	inactive	–	–	–	–	–	–
CNC(=O)Oc1cccc(C(C)C)c1	inactive	inactive	inactive	inactive	inactive	inactive	–	–	–	–	–	–
CC1CCC(=O)O1 (centres undefined)	inactive	inactive	inactive	inactive	inactive	–	–	–	–	–	–	–
CCCCOC(=O)c1ccccc1C(=O)O	inactive	inactive	inactive	inactive	inactive	inactive	–	–	–	–	–	–
[As]#[In]	inactive	inactive	inactive	inactive	inactive	inactive	–	–	–	–	–	–
COCC(=O)N(c1c(C)cccc1C)N1CCOC1=O	inactive	inactive	inactive	inactive	inactive	inactive	–	–	–	–	–	–
Fc1ccc(C2(Cn3cncn3)OC2c2ccccc2Cl)cc1 (centres undefined)	inactive	30.6 µM (active)	inactive	inactive	inactive	3.86 µM (active)	–	inactive	-28.4	68.6 µM (active)	–	–
CCCCCCBr	inactive	inactive	inactive	inactive	inactive	inactive	–	–	–	–	–	–
O=NN1CCCCC1	inactive	inactive	inactive	inactive	inactive	inactive	–	–	–	–	–	–
CCOP(=S)(OCC)Oc1ncn(-c2ccccc2)n1	inactive	inactive	inactive	inactive	inactive	inactive	–	inactive	–	inactive	54.5 µM (active)	–
ClCC(Cl)Cl	inactive	inactive	inactive	inactive	inactive	inactive	–	–	–	inactive	–	–
COc1cccc2c1cc([N+](=O)[O-])c1c(C(=O)O)cc3c(c12)OCO3	3.06 µM (active)	2.73 µM (active)	inactive	–	61.1 µM (active)	10.9 µM (active)	21.9 µM [inconclusive] (active)	inactive	–	–	–	–
CCCCOC(=O)[C@@H](C)Oc1ccc(Oc2ccc(C#N)cc2F)cc1	inactive	inactive	inactive	inactive	inactive	inactive	–	inactive	-4.38	inactive	–	–

SMILES	Potency [1]	Potency [2]	Potency [3]	outcome [4]	Potency [5]	Potency [6]	Potency [7]	Potency [8]	activation ([9]; at 70.3 µM (top of the series)) [%]	Potency [10]	Potency [9]	activation ([9]; at 95 µM (top of the series)) [%]
O=C(Nc1ccccc1)c1ccccc1I	inactive	inactive	inactive	inactive	inactive	–	–	inactive	0.753	inactive	–	–
ClCCOCOCCCl	inactive	inactive	inactive	inactive	inactive	inactive	–	–	–	–	–	–
CCCSC(=O)N(CCC)CCC	inactive	inactive	inactive	inactive	inactive	inactive	–	–	–	–	–	–
CCNc1nc(NC(C)C)nc(OC)n1	inactive	inactive	inactive	inactive	inactive	inactive	–	–	–	–	–	–
COc1ccc(C(=O)N2CCCC2=O)cc1	inactive	inactive	inactive	inactive	inactive	inactive	–	–	–	–	–	–
CC1(C)COP(Oc2ccccc2)OC1	inactive	inactive	54.5 µM (active)	inactive	inactive	inactive	–	–	–	–	–	–
CC(C)COP(=O)(OCC(C)C)OCC(C)C	inactive	inactive	inactive	inactive	inactive	–	–	–	–	–	–	–
Oc1c(Cl)cccc1Cl	inactive	inactive	inactive	inactive	inactive	inactive	–	inactive	20.4	inactive	–	–
CC(C=O)Cc1ccc2c(c1)OCO2 (centres undefined)	inactive	inactive	inactive	inactive	inactive	inactive	–	–	–	–	–	–
CCC(C)(C)c1cc(-n2nc3ccccc3n2)c(O)c(C(C)(C)CC)c1	inactive	inactive	inactive	inactive	inactive	inactive	–	–	–	–	–	–
COc1cc(OC)nc(Sc2cccc(Cl)c2C(=O)O)n1	inactive	inactive	inactive	inactive	inactive	inactive	–	–	–	–	–	–
COC(=O)c1ccccc1S(=O)(=O)NC(=O)Nc1nc(C)cc(C)n1	inactive	inactive	inactive	inactive	inactive	inactive	–	–	–	–	–	–
CC(C)[N+](=O)[O-]	inactive	inactive	inactive	inactive	inactive	inactive	–	–	–	–	–	–
CSc1ccc(C(=O)C(C)(C)N2CCOCC2)cc1	inactive	inactive	inactive	–	inactive	inactive	inactive	61.6 µM [inconclusive] (active)	–	inactive	3.44 µM (active)	–
O=C1OC(=O)C2C1C1(Cl)C(Cl)=C(Cl)C2(Cl)C1(Cl)Cl (centres undefined)	inactive	inactive	inactive	–	inactive	inactive	inactive	inactive	–	inactive	–	-12.2
O=C(O)C(Br)CBr (centres undefined)	inactive	inactive	inactive	inactive	inactive	inactive	–	inactive	–	inactive	–	-6.3
N#CC(CCc1ccc(Cl)cc1)(Cn1cncn1)c1ccccc1 (centres undefined)	30.6 µM (active)	34.4 µM (active)	inactive	–	inactive	30.6 µM (active)	–	inactive	–	61.1 µM (active)	–	–
